Here are results for 59 compounds from PubChem BioAssay AID1850 (Southern Research Specialized Biocontainment Screening …, 2009).

Each structure is given as a SMILES string. Hit rate of the full screen: of about 310,000 compounds, about 1,000 (0.32%) were called active. The list is a sample of the results. Potency and affinity values are given separately. A number with no mark means an inactive call. No rule for the calls is given here.

This assay in a line: Inhibition of PhoP regulon, Salmonella typhi GFP reporter cells, confirmation, 4 h (AID 1850).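 Also: 0% = induced wells with vehicle and 100% = uninduced wells.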 Particulars: Salmonella Typhi PhoP-promoter GFP reporter, fluorescence, at 50 µM, active compounds read high.
Turning to `CCn1c2nc(SCCN3CCOCC3)nnc2c2cc(C)cc(C)c21`, the inhibition is -16.9%.

With `CCCn1c(SCC(=O)N2c3ccccc3Sc3ccccc32)nc2ccccc21`, the inhibition is -6.61%.

With `CN(C)CCCn1c(SCC(=O)N2CC(=O)Nc3ccccc32)nc2ccccc2c1=O`, the inhibition is 0.42%.

As to `CCN1CCCC1CNC(=O)c1ccc(N2CCOCC2)c(NS(=O)(=O)c2ccc(OC)cc2)c1` (centres undefined), the inhibition is 2.06%.

Regarding `COc1ccc(CN2CN(C(C)C)CSC2=S)cc1`, the inhibition is 16.3%.

For `CCN1CSC(=S)N(Cc2ccccc2)C1`, the inhibition was -1.16%.

Consider `NCCCC[C@@H]1NC(=O)c2cc([N+](=O)[O-])cc(I)c2SC[C@@H](C(=O)NCC(N)=O)NC(=O)CNC1=O`, for which the inhibition was -0.813%.

In the case of `CCOc1cc(CNCCCN2CCOCC2)ccc1OCC(=O)Nc1cccc2ccccc12`, the inhibition was 9.38%.

In the case of `COc1cc(CNCCCN2CCOCC2)ccc1OCC(=O)Nc1cccc(C(F)(F)F)c1`, the inhibition is 8.04%.

On to `CC(C)c1ccccc1NC(=O)C1CN(S(=O)(=O)c2ccccc2)CCN1S(=O)(=O)c1ccccc1` (centres undefined), for which the inhibition was -5.27%.

`O=C(N/C(=C/c1cccnc1)C(=O)N1CCOCC1)c1ccccc1Cl`: the inhibition was 1.54%.

With `C[n+]1c(-c2ccccc2)sc2ccccc21`, the inhibition is -0.28%.

Take `COc1ccc(C)cc1Nc1n[n+](-c2ccccc2)c(-c2ccc(N(C)C)cc2)s1`: the inhibition was -6.34%.

Regarding `CCCCn1c(SCC(=O)Nc2cc(C)on2)nnc1-c1ccncc1`, the inhibition was 7.28%.

For `Cc1ccc(C(=O)N/C(=C\c2ccco2)C(=O)N2CCCCC2)cc1`, the inhibition is 11.1%.

Turning to `CC(=O)C1=C(C)NC2=C(C(=O)c3ccccc32)C1c1ccccc1` (centres undefined), the inhibition is -9.36%.

Regarding `CC1=C(C#N)C(c2ccccc2)C2=C(N1)c1ccccc1C2=O` (centres undefined), the inhibition is -2.93%.

Take `COC(=O)C1=C(C)N(CC2CC2)C(=NCCN2CCOCC2)N[C@H]1c1ccccc1`: the inhibition is -21.7%.

For `COc1cc(/C=N/NC(=O)c2ccncc2)ccc1OCC(=O)Nc1ccc(C)c(C)c1`, the inhibition was 8.17%.

Regarding `COc1ccc(C(OCC(O)CNCCc2ccccc2)c2ccc(OC)cc2)cc1` (centres undefined), the inhibition is -15.4%.

As for `Cc1ccc(OCC(O)CNCc2ccc(F)cc2)cc1` (centres undefined), the inhibition was -1.28%.

On to `COc1ccccc1COCC(O)CNCCc1ccc(C(F)(F)F)cc1` (centres undefined), for which the inhibition is 5.56%.

Take `Cc1ccc(C(OCC(O)CNC(C)c2ccccc2)c2ccccc2)cc1` (centres undefined): the inhibition was -20.1%.

As to `COc1ccc2cc(CN(Cc3cccnc3)Cc3nnnn3Cc3ccccc3)c(=O)[nH]c2c1`, the inhibition is -1.66%.

In the case of `CCOC(=O)CSc1c(-c2ccc(Cl)cc2)[nH]c2ccccc12`, the inhibition was -5.57%.

Take `CC1(C)CC(=O)C=C(Nc2ccc(C(=O)O)c(O)c2)C1`: the inhibition was -4.27%.

For the compound `N#C/C(=C\c1cn(CCOc2ccccc2)c2ccccc12)C(=O)NCc1cccs1`, the inhibition was -5.68%.

As for `COc1ccnc(Oc2ccc(C)cc2)c1C#N`, the inhibition was 5.63%.

In the case of `Cc1ccc(C)c(SCC(=O)NCC(c2ccco2)N2CCCCC2)c1` (centres undefined), the inhibition was 19.8%.

Consider `COc1ccc(NS(=O)(=O)c2cccc(C(=O)NNC(=O)c3cncc(Br)c3)c2)cc1`, for which the inhibition was 11.8%.

Turning to `COc1ccccc1N1CCN(C(=O)/C=C/c2cccs2)CC1`, the inhibition was -0.34%.

Consider `Cc1cc(NS(=O)(=O)c2ccc(NC(=O)Nc3cccc(C(F)(F)F)c3)cc2)no1`, for which the inhibition is -2.04%.

In the case of `Cc1cc(NS(=O)(=O)c2ccc(NC(=O)Nc3ccccc3)cc2)no1`, the inhibition was -1.36%.

Regarding `CCN1c2ccccc2NC2C1C(C(C)=O)C(=O)N2c1ccc(Cl)cc1` (centres undefined), the inhibition was -5.05%.

As to `CCCN1C(=O)c2ccccc2NC1c1cc(OC)c(OC)c(OC)c1` (centres undefined), the inhibition was 4.01%.

Take `COc1ccc(-c2[nH]ncc2-c2nc(C)cs2)c(O)c1`: the inhibition is -0.79%.

`Cc1cccc(OCC(O)Cn2c(=N)n(Cc3ccccc3)c3ccccc32)c1` (centres undefined): the inhibition is -11.7%.

Consider `Cc1ccc(OCC(O)Cn2c(=N)n(Cc3ccccc3)c3ccccc32)cc1` (centres undefined), for which the inhibition is -18.7%.

As for `N=c1n(Cc2ccccc2)c2ccccc2n1CC(O)COc1ccccc1` (centres undefined), the inhibition is -2.26%.

For the compound `COc1ccc(OCC(O)Cn2c(=N)n(Cc3ccccc3)c3ccccc32)cc1` (centres undefined), the inhibition is 10.7%.

Consider `Cc1ccn2cc(-c3cccc(NS(C)(=O)=O)c3)nc2c1`, for which the inhibition was -0.47%.

As for `CN(C)c1cccc(C(=O)OCC(=O)Nc2ccccc2-c2ccccc2)c1`, the inhibition is -5.83%.

As to `Cc1ccc(OCCNC(=O)CCC(=O)N2CCOCC2)cc1`, the inhibition is 1.97%.

Consider `CNCc1c(OCc2ccccc2)ccc2ccccc12`, for which the inhibition is 15.5%.

As to `CNCc1c(OCc2ccc(F)cc2)ccc2ccccc12`, the inhibition is 20.5%.

For `Cc1cc(C)c2nc(C)cc(Nc3ccc(C(=O)NCCO)cc3)c2c1`, the inhibition was 1.42%.

For `COc1ccc2oc(C(=O)OCC(=O)N3CC(C)OC(C)C3)c(C)c2c1` (centres undefined), the inhibition is 1.14%.

Consider `O=C1C=C(Nc2cccc3cccnc23)c2ccccc2C1=O`, for which the inhibition is 1.58%.

Regarding `Cc1ccc(NC2=CC(=O)C(=O)c3ccccc32)cc1`, the inhibition was 5.69%.

Consider `O=C1C=C(Nc2ccccc2C(=O)O)c2ccccc2C1=O`, for which the inhibition is 8.73%.

`CCOC(=O)c1ccc(NC2=CC(=O)C(=O)c3ccccc32)cc1`: the inhibition was 0.12%.

For the compound `CS(=O)(=O)N(CC(=O)N1CCC(C(N)=O)CC1)C1CCCCC1`, the inhibition was -1.33%.

As to `CCOC(=O)Cc1csc(NC(=O)c2ccc3ncsc3c2)n1`, the inhibition was -6%.

For `COc1ccc(-n2nc(C(=O)NCC(=O)NCc3ccccc3OC)c3ccccc3c2=O)cc1`, the inhibition was 8.47%.

Regarding `c1ccc(CN2CCN(c3nc(N4CCOCC4)c4ccccc4n3)CC2)cc1`, the inhibition was -3.61%.

With `OCCN1CCN(c2nc(NCc3ccco3)c3ccccc3n2)CC1`, the inhibition was 3.47%.

Consider `OCCNc1nc(N2CCN(Cc3ccccc3)CC2)nc2ccccc12`, for which the inhibition is 1.64%.

Take `c1ccc(N2CCN(c3nc(NCc4ccco4)c4ccccc4n3)CC2)cc1`: the inhibition was 13.6%.

As for `O=C(NC(=S)N1CCN(c2ccc([N+](=O)[O-])cc2)CC1)c1ccco1`, the inhibition is -9.69%.

Usually inhibition stands for the change of the read-out against control, counted positive when it falls.
